# Results filed as inconclusive are left out. Where a call stands in place of a potency, no number is given. Unmarked numbers belong to inactive results. Calls of active or inactive are those of the source. Calls come from the whole dose curve; as a rule, active = well fitted inhibition curve with a large enough effect; inconclusive = small, poorly fitted or top-dose-only effect; inactive = no such curve, though single readings can be large or run the other way.
# Key:
# [1] = system: Zika virus NS2B-NS3 protease (unlinked complex); assay: Primary screen GU Rhodamine qHTS for Zika virus inhibitors: Unlinked NS2B-NS3 protease assay (AID 1347159); conditions: Recombinant ZIKV NS2B-NS3 protease, Rhodamine110 substrate fluorescence; series mostly up to 107 µM; note: nearly all actives have a fitted effect of over 60% in size; note: potency is the fitted concentration of half-maximal effect
# Outline: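 Compounds, tested up to 114 microM, were incubated for 15 minutes with 25 nM unlinked NS2B-NS3 protease at pH 8.0. Cleavage of 1.5 microM Rhodamine110 substrate was then followed by fluorescence for 15 minutes.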
# [2] = system: Zika virus NS2B-NS3 protease (linked construct); assay: Primary screen NINDS Rhodamine qHTS for Zika virus inhibitors (AID 1347160); conditions: purified NS2B-NS3 protease, Rhodamine110 substrate fluorescence; series mostly up to 57.1 µM; note: nearly all actives have a fitted effect of over 55% in size; note: potency is the fitted concentration of half-maximal effect
# Outline: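 Percent inhibition, normalized to uninhibited and enzyme-free controls, is fitted to a 4-parameter Hill equation. Fluorescence change comes from a 15-min cleavage of 1.5 microM bis-peptide Rhodamine110 substrate by 25 nM linked NS2B-NS3 at room temperature.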
# [3] = Tertiary RLuc qRT-PCR qHTS assay for Zika virus inhibitors (AID 1347169); conditions: infected Vero cells, reporter luminescence, 48-72 h; series mostly up to 45.9 µM; note: top concentration of the series differs between compounds; nearly all actives have a fitted effect of over 55% in size
# Outline: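 Vero cells (1,000/well) infected with recombinant ZIKV-RLuc (Cambodian) at MOI 1-2 after compound addition, 48-72 hrs at 37 degrees C. Live-cell Renilla luciferase substrate added; luminescence read after 1-1.5 hrs.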
structure (smiles),measurement,setting,value
Cc1cc(CS(=O)(=O)c2ccccc2)cc(OCc2ccc(CN3CCCC3CO)cc2)c1 (stereo unspecified),Potency,[1],inactive
same,Potency,[2],inactive
CC(C)(N)c1ncc(-c2ccc(OC(F)(F)F)cc2)[nH]1,Potency,[1],inactive
same,Potency,[2],inactive
O=C(c1ccc(Cl)cc1)N1CCN(c2ccnc3cc(Cl)ccc23)CC1,Potency,[1],inactive
same,Potency,[2],inactive
NC(=O)c1nc(Nc2ccccc2)sc1NC(=O)C1CCCCC1,Potency,[1],inactive
same,Potency,[2],inactive
COc1cc2c(cc1NS(=O)(=O)c1ccc(Br)cc1C)n(C)c(=O)n2C,Potency,[1],inactive
same,Potency,[2],inactive
O=C(CCl)Nc1cccc(NC2=NS(=O)(=O)c3ccccc32)c1,Potency,[1],inactive
same,Potency,[2],inactive
O=C(NO)c1ccc(CC(=O)N(CCO)c2ccccc2)cc1,Potency,[1],inactive
same,Potency,[2],inactive
COc1cc(N2CCC(N)CC2)ccc1Nc1ncc(Cl)c(-c2c[nH]c3ccccc23)n1,Potency,[1],inactive
same,Potency,[2],inactive
NS(=O)(=O)c1ccc(N2CCN(CC[C@@H]3OCCc4ccccc43)CC2)cc1,Potency,[1],inactive
same,Potency,[2],inactive
Nc1ncnc2c1nc(Cl)n2C1OC2COP(=O)(O)OC2C1O (stereo unspecified),Potency,[2],inactive
Cc1cc2c(N3CCCC3)nc(N3CCCC3)nc2n1C,Potency,[2],inactive
C=C1C(=O)O[C@@H]2[C@H]1CCC(C)=C(CCC(=O)O)[C@@]2(C)O,Potency,[1],inactive
same,Potency,[2],inactive
C/C=C/C1=CC2=C(CO1)C(=O)C(C)(OC(=O)c1c(C)cc(O)cc1OC)C(O)C2 (stereo unspecified),Potency,[1],inactive
same,Potency,[2],inactive
C[C@@H]1O[C@@H](O[C@H]2[C@H](OC(=O)[C@]34CCC(C)(C)C[C@H]3C3=CCC5[C@@]6(C)C[C@H](O)[C@H](O[C@@H]7O[C@H](C(=O)O)[C@@H](O)[C@H](O)[C@H]7O)[C@@](C)(CO)C6[C@H](O)C[C@@]5(C)[C@]3(C)C[C@H]4O)O[C@@H](CO)[C@@H]2O)[C@H](O)[C@H](O)[C@H]1O[C@@H]1OC[C@@H](O)[C@H](O[C@H]2OC[C@](O)(CO)[C@H]2O)[C@H]1O (stereo partly specified),"activity change, negative = inhibition",[1],13.4% [at 19.1 µM]
same,"activity change, negative = inhibition",[2],-5.61% [at 10.7 µM]
COC(=O)C[C@H]1[C@]2(C)C3=C(C)[C@H](c4ccoc4)C[C@H]3O[C@@H]2[C@H](O)C2[C@](C)(C(=O)OC)C=CC(=O)[C@@]21C (stereo partly specified),Potency,[1],inactive
same,Potency,[2],inactive
CC(C)(C)OC(=O)c1ncn2c1C(C)(C)Nc1ccccc1-2,Potency,[1],inactive
same,Potency,[2],inactive
CC[C@@H]1C[C@]1(NC(=O)[C@@H]1C[C@@H]2CN1C(=O)[C@H](C(C)(C)C)NC(=O)OCC(C)(C)CCCCc1cccc3c1CN(C3)C(=O)O2)C(=O)NS(=O)(=O)C1CC1,Potency,[1],28.2 µM (active)
same,Potency,[2],22.4 µM (active)
CCC/C=C\C=C/CCc1cc(O)c([C@@H]2O[C@H](CO)[C@@H](O)[C@H](O)[C@H]2O)c(O)c1C(=O)OC,Potency,[2],inactive
C=C1C(=O)O[C@H]2CC(=C)[C@H]3CC[C@@](C)(O)[C@@H]3CC12 (stereo partly specified),Potency,[1],11.2 µM (active)
same,Potency,[2],inactive
same,Potency,[3],inactive
